For some of these results: Entries with a potency or affinity are not part of this list.
Tests used:
Parameters in all cases: scale not given: direction of the effect not stated beside the values
[1] = target: Protein translocase subunit SecA (Escherichia coli (strain K12)) (UniProt P10408); test: Assay to Identify E. coli SecA ATPase Inhibitors; type: functional; conditions: 30 µM
[2] = target: T1, Ubiquitin-activating enzyme e1, putative (Leishmania donovani (strain BPK282A1)) (UniProt E9BSI1); test: Leishmania donovani Ubiquitin Activating Enzyme (LdE1); type: functional; conditions: 30 µM
T1 sequence (whole entry): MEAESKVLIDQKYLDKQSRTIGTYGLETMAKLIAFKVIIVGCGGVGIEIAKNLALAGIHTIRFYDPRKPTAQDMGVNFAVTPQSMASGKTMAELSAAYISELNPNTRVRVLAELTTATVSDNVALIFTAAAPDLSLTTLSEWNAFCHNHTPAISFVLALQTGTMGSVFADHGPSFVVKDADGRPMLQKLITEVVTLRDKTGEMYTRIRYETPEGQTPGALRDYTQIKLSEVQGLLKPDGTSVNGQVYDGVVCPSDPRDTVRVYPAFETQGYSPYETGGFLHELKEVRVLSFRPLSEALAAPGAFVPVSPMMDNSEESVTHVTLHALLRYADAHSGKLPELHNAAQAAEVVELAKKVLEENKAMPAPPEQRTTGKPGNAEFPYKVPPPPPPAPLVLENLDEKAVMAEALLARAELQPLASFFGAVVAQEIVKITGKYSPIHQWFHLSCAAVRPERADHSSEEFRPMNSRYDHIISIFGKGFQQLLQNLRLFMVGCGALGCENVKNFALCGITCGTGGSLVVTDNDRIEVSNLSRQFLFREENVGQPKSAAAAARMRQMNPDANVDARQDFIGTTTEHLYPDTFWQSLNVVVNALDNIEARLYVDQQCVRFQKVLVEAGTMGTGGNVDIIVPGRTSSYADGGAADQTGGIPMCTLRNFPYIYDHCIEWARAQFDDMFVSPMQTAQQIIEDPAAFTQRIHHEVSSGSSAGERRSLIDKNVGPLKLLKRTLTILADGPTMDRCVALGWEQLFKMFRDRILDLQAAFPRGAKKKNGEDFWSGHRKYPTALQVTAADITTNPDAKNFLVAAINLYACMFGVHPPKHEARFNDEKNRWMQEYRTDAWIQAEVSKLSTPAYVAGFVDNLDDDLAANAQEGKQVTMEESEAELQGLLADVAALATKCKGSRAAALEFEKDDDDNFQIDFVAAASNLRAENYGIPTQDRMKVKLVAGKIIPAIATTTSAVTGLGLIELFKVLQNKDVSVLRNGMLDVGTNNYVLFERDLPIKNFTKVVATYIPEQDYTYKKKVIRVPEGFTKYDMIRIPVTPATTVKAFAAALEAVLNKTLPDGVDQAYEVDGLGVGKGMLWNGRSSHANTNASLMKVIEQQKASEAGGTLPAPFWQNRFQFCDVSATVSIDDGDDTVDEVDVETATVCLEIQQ

[3] = target: AMP-activated protein kinase, AMPK (Homo sapiens) (UniProt P54646+O43741+P54619+Q9UGJ0+Q9Y478+Q13131+Q9UGI9); test: AMP-dependent Kinase enzyme assay. An in vitro enzyme assay that detects ADP turnover that is directly proportional to AMPK activity. This uses naive AMPK that is activated during the assay with MK-8722; type: functional; conditions: 30 µM
[4] = target: Sialic acid-binding Ig-like lectin 9 (Homo sapiens) (UniProt Q9Y336); test: Hs-Siglec9 ALPHAscreen SOP 20170721; conditions: 10 µM
[5] = tested on: Trypanosoma cruzi; test: Trypanosoma cruzi phosphomannomutase and mannose-1-phosphate guanylyltransferase assay; type: functional; conditions: 10 µM
[6] = target: T2, Arginase-2, mitochondrial (Homo sapiens) (UniProt P78540); test: in vitro enzyme assay to detect the production of urea directly proportional to the activity of Arginase II; type: functional; conditions: 33.3 µM; note: in the data most compounds retested in dose-response had high values
T2 sequence (whole entry): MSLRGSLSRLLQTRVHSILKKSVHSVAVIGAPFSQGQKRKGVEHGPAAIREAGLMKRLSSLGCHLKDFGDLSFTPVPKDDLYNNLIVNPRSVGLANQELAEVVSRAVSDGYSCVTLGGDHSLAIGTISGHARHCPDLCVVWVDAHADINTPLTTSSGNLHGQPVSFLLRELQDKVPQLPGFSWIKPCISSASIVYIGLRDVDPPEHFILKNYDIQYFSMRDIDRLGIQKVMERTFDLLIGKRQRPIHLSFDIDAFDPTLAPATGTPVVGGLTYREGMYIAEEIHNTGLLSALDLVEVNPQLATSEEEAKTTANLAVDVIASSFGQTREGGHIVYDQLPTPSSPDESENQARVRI

[7] = target: T3, Proteasome subunit beta (Trypanosoma cruzi) (UniProt O96673); test: Trypanosoma cruzi proteasome chymotrypsin-like activity (TcProtChymo) assay.; note: in the data most compounds retested in dose-response had high values; type: functional; conditions: 9.37 µM
T3 sequence (whole entry): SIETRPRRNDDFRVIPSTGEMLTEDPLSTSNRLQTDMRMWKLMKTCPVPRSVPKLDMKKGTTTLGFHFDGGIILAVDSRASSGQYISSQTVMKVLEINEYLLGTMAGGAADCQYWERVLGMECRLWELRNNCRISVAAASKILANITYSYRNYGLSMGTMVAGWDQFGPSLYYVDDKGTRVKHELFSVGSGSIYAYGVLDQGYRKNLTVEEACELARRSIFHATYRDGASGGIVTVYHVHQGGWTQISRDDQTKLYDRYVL

[8] = organism: Homo sapiens; test: To identify inhibition of the IFN signalling (Jak-Stat) pathway via expression of an eGFP reporter gene under the control of an IFN-stimulated response element (ISRE) containing MxA promoter.; type: functional; conditions: 30 µM
[9] = target: T4, Tyrosyl-tRNA synthetase, putative (Trypanosoma cruzi (strain CL Brener)) (UniProt Q4DSP6); test: Trypanosoma cruzi tyrosyl tRNA synthetase (TcYRS) _High Tyrosine SOP; type: functional; conditions: 30 µM; note: in the data most compounds retested in dose-response had high values
T4 sequence (whole entry): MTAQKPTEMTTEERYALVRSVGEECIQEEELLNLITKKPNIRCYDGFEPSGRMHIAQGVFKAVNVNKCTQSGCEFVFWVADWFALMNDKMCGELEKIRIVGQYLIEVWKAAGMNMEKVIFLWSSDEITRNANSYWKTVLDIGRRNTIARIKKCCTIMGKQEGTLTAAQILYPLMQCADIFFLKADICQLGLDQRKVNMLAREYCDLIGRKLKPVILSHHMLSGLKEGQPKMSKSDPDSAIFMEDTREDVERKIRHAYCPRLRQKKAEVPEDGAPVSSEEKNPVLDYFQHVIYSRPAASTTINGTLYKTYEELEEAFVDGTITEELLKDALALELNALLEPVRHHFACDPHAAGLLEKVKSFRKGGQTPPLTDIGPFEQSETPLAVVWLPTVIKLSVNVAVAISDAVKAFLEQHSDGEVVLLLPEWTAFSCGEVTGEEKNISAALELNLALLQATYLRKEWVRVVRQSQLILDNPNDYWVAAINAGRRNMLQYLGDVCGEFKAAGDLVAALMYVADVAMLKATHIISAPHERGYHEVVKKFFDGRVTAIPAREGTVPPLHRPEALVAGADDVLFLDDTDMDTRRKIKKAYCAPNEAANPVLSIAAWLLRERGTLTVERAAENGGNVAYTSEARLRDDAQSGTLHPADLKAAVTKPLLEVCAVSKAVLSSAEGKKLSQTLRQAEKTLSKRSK

[10] = target: T4, Tyrosyl-tRNA synthetase, putative (Trypanosoma cruzi (strain CL Brener)); test: Trypanosoma cruzi tyrosyl tRNA synthetase (TcYRS) SOP; type: functional; conditions: 30 µM
[11] = target: Chromo domain-containing protein 1 (Saccharomyces cerevisiae (strain ATCC 204508 / S288c) (Baker's yeast)) (UniProt P32657); test: ScCHD-1 Enzyme Inhibition Assay; type: functional; conditions: 30 µM; note: in the data most compounds retested in dose-response had high values
Sequence of Chromo domain-containing protein 1 (Saccharomyces cerevisiae (strain ATCC 204508 / S288c) (Baker's yeast)) (P32657 whole entry, the tested form may be a part): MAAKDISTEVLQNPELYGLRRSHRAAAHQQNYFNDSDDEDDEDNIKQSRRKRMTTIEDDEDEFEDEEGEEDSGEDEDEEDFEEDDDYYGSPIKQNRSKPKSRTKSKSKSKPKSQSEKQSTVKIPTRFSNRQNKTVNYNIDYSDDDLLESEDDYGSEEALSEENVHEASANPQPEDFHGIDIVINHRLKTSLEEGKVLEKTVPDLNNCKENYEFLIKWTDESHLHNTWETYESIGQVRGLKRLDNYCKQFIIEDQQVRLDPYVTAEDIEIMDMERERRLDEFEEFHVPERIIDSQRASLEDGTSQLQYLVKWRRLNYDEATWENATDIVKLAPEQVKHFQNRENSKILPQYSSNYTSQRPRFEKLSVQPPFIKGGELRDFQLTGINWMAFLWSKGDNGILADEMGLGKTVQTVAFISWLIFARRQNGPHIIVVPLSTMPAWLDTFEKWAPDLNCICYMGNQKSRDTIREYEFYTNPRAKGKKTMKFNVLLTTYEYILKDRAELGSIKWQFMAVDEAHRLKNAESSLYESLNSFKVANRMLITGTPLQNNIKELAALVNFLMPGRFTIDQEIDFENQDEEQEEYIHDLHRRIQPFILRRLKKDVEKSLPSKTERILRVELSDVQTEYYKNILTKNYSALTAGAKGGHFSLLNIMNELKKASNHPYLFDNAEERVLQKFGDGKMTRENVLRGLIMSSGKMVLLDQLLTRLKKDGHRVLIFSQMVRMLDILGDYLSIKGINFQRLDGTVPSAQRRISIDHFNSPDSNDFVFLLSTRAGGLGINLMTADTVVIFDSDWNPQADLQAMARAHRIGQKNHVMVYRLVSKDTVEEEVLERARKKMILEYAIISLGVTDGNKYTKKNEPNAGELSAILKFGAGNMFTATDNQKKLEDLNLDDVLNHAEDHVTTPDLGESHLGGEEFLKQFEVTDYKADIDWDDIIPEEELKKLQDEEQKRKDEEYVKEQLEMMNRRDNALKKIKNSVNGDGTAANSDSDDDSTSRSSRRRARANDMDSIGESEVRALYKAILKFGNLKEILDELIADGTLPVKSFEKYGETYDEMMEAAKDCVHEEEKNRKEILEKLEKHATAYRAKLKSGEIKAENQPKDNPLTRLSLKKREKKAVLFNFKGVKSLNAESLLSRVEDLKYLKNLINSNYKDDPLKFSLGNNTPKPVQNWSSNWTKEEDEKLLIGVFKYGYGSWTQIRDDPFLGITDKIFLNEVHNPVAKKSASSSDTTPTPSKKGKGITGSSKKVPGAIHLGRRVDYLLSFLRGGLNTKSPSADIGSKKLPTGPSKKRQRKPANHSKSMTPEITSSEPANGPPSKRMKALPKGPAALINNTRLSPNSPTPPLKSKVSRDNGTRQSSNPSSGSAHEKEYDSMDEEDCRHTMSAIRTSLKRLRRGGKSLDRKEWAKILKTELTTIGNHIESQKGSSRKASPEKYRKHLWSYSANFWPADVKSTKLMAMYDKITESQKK

Sequence of Protein translocase subunit SecA (Escherichia coli (strain K12)) (P10408 whole entry): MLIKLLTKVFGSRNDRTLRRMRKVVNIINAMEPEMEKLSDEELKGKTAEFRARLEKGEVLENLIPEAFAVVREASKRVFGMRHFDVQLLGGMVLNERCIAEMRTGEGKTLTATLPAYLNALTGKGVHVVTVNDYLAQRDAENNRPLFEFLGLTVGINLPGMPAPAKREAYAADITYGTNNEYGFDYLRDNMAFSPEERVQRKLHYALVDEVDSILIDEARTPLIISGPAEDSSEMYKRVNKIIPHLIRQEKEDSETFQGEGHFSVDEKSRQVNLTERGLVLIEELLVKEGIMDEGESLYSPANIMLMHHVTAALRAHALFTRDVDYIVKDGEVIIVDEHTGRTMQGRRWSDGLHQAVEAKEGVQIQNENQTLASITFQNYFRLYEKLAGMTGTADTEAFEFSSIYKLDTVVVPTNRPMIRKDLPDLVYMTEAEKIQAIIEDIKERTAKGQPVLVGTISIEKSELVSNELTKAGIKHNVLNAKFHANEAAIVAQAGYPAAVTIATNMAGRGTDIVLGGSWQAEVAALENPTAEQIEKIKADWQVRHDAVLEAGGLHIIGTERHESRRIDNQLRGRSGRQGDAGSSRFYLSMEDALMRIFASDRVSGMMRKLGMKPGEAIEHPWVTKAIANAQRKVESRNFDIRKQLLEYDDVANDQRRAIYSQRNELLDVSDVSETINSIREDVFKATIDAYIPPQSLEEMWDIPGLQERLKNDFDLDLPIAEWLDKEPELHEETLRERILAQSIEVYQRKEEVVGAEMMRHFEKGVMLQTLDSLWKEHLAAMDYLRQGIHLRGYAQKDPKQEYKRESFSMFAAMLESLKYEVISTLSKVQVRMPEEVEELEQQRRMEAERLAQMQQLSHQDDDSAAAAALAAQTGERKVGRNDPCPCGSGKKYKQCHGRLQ
Sequence of Sialic acid-binding Ig-like lectin 9 (Homo sapiens) (Q9Y336 whole entry): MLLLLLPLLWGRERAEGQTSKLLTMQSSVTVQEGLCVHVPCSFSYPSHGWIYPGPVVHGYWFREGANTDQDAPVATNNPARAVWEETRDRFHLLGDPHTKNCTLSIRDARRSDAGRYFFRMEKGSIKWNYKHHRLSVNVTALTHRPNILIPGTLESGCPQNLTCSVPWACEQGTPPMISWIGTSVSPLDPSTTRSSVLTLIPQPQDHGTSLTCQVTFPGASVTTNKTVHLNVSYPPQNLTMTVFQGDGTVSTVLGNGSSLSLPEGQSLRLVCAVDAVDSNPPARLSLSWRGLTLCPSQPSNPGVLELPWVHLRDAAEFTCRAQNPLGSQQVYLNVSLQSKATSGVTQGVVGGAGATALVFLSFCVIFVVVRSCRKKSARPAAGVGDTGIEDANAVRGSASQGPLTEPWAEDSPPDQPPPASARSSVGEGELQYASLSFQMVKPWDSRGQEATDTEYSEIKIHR

Row | SMILES | Percent Effect [1] [%] | Percent Effect [2] [%] | Percent Effect [3] [%] | Percent Effect [4] [%] | Percent Effect [5] [%] | Percent Effect [6] [%] | Percent Effect [7] [%] | Percent Effect [8] [%] | Percent Effect [9] [%] | Percent Effect [10] [%] | Percent Effect [11] [%]
1 | CC(=O)N1CCCC1c1cccc(Cc2ccc(F)cc2)n1 (configuration not stated) | -4.97 | 5.33 | 10.8 | 3.6 | 5.91 | -0.233 | 5.37 | 15.6 | 4.25 | 8.97 | 1.18
2 | O=C(Cc1ccccn1)N1C[C@@H]2CC[C@H](C1)N(Cc1ccccc1)C2=O | -1.67 | 2.7 | 0.96 | 6.03 | -4.05 | -4.29 | 14.7 | 12 | 5.82 | 4.88 | -2.65
3 | Cc1ccc2c(c1)c(CNC(=O)C1CCN(C(C)C)CC1)nn2C | 2.34 | 5.41 | -3.84 | -0.447 | -0.579 | -2.38 | 12.9 | -16.3 | 4.76 | 14.6 | -3.28
4 | COc1ccc(C2=C(C)C(N3CCc4ccccc4C3)=NS2(=O)=O)cc1 | -1.81 | -7.79 | 1.57 | -18 | 3.45 | 4.52 | 13.1 | 9.07 | -122 | -39.7 | 79.2
5 | CCc1nc(C)c(C(=O)N2C[C@H]3CC[C@@H]2CN(S(=O)(=O)N(C)C)C3)s1 | -5.92 | 2.67 | -0.605 | -2.09 | -8.28 | -2.08 | 15.9 | 21.2 | -0.546 | 3.7 | -4.98
6 | CCc1nc(C2CCCN(C(=O)c3ccc4c(c3)nnn4C)C2)no1 (configuration not stated) | -9.33 | 18.2 | -4.8 | -5.84 | 5.19 | -4.42 | 14.3 | 5.49 | -10.5 | 21.2 | -20.9
7 | O=C(c1nn(-c2ccccc2F)cc1O)N1CCCC1 | -5 | -10.8 | -2.23 | 3.15 | -3.62 | -0.185 | -6.1 | 5.03 | -6.93 | -8.54 | 4.21
8 | Cc1noc(CN2CCOC(CN(C)C)C2)n1 (configuration not stated) | -2.18 | 24.3 | 0.532 | -4.95 | 5.11 | 2.77 | 11.3 | 22.3 | 5.94 | 18.3 | -7.83
9 | COCCCN1CCCN(C(C)c2nc(C3CC3)no2)CC1 (configuration not stated) | -1.91 | 8.11 | -3.11 | 15.8 | 4.74 | -13.5 | 6.46 | -3.07 | 4.95 | 15.8 | -1.39
10 | Cc1cccc(NC(=O)[C@@H]2CCCN2CC(=O)N2CCCCCC2)n1 | -4.79 | 16 | -8.35 | 23.6 | 5.75 | 34.4 | 14.8 | -1.75 | 4.92 | 16.1 | -6.64
11 | NC(=O)C1CCCN(Cc2c(-c3ccco3)[nH]c3ncccc23)C1 (configuration not stated) | -1.81 | 12.2 | -2.48 | 1.48 | -3.16 | 1.16 | 9.83 | 23.8 | 7.53 | 14.3 | -8.85
12 | Cc1cc(CN2CCN(c3nn4cc(C)nc4s3)CC2)on1 | -0.836 | 16.5 | 4.65 | 3 | -0.923 | 0.215 | 20.4 | 6.94 | 7.29 | 15.2 | -20.7
13 | Cc1noc(C2CCCCN2C(=O)NC2CCCC2)n1 (configuration not stated) | 1.58 | 7.89 | 5.88 | -7.67 | -9.25 | -2.37 | 21.8 | 0.903 | 2.13 | 2.6 | -4.56
14 | CCc1noc(C(C)N2CCN(c3ccc(C#N)cc3F)CC2)n1 (configuration not stated) | -1.97 | 5.26 | 2.6 | -3.73 | 7.89 | -8.28 | 21.2 | -24.1 | 6.38 | 13 | -4.69
15 | Cc1cc(C)n(Cc2cccc(C(=O)NCCN3CCOCC3)c2)n1 | 6.23 | 5.2 | -1.94 | 1.34 | -6.59 | -6.9 | 24.3 | 9.8 | 5.38 | 16.1 | -2.63
16 | COc1cccc2ccn(CCC(=O)N3CCCC(C(=O)O)C3)c12 (configuration not stated) | -7.04 | 21.1 | 5.95 | -0.508 | 3.8 | -1.18 | 14.1 | 6.03 | 2.13 | 10.4 | -7.67
17 | CCOCC(O)CN1CCN(C(=O)C2CC2)CC1 (configuration not stated) | -3.95 | 16.2 | 86.5 | -5.78 | 1.04 | -8.42 | 2.52 | 10.7 | 9.36 | 16.1 | -7.42

— ChEMBL document CHEMBL3988442, “University of Dundee, Small-Polar-MMV Screening Library” (2021)
